This is part of a sample that, as a whole, favours compounds with a hit. Of some 83,000 tested, about 20% had one in any assay.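 Cells were grown in 96-well plates and exposed to the test compound at a single concentration for 48 hours; results are reported as percent growth, with values below 10 considered active.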 Values without a mark were called inactive. Activity calls are given as the source filed them.
What follows are molecules tested on MDA-MB-468 breast (assay: NCI-60 one-dose screen, 48 h (100 = growth as untreated, 0 = no growth, -100 = all killed)). Conditions: 10 µM unless noted.

| Structure (SMILES) | growth |
| --- | --- |
| COC(=O)c1ccc([N+](=O)[O-])c(C)c1 | 102% |
| Cc1ccccc1NC(=O)c1sc2nc3c(cc2c1N)C(=O)CCC3 | -4.56% (active) |
| C=C(C)C1CCC(=C)C2CCC3(C)OC12/C=C(/COC(C)=O)CCC3O (stereo not given) | 115% |
| CCOC(=O)c1cnc2c(-c3ccc(Cl)c(Cl)c3)cnn2c1 | 85.4% |
| CN(C)C(=O)Nc1nc2cc(Cl)c(Cl)cc2[nH]1 | -13.4% (active) |
| CCN(CC)CCCNC(=O)c1c2c(n3ccccc13)C(=O)c1ncccc1C2=O | -70.1% (active) |
| Nc1nc(=S)c2[nH]cnc2[nH]1 | -13.1% (active) |
| CCC1=C(c2ccc(OC)cc2)C(C)Oc2cc(OC(C)=O)ccc21 (stereo not given) | -14.1% (active) |
| N/C(=N\C(N)=N\c1nc2ccccc2s1)c1ccc(C(F)(F)F)cc1 | 107% |
| CC(N)C(Cc1ccccc1)c1ccc(Cl)cc1 (stereo not given) | 83.1% |
| Cc1ccc(C(CC(=O)O)c2c(C)[nH][nH]c2=O)cc1 (stereo not given) | 101% |
| O=C(O)c1cn(C2CC2)c2cc(N3CCN(C(=O)C[n+]4ccccc4)CC3)c(F)cc2c1=O | 107% |
| CC1CC(C)S(=O)(=O)C1 (stereo not given) | 112% |
| Cc1ccc(-n2nnc(C3=NCCc4c3[nH]c3ccc(Cl)cc43)c2C)cc1 | 71.5% |
| CNC(=O)c1cc(-c2ccc(NS(=O)(=O)c3ccc(C)cc3)cc2)nc2cccnc12 | 71.1% |
| O=c1[nH]c(=O)c2[nH]c(=O)[nH]c2[nH]1 | 85.6% |
| Fc1ccc(Nc2nc3nonc3nc2Nc2ccc(I)cc2)cc1 | -14.7% (active) |
| FC(F)(F)c1cc(Nc2ccc3c(OCCCN4CCOCC4)cccc3n2)ccc1Cl | 38.3% |
| c1ccc(C(NC2CC3CCC2C3)c2ccccc2)cc1 (stereo not given) | 96.8% |
| CCOC(=O)c1cnc2ccc(OC)cc2c1Nc1cccc(S(=O)(=O)NC)c1 | 113% |

| Structure (SMILES) | growth |
| --- | --- |
| COc1cc(NC(=O)c2cccc(-c3cc(=O)c4c(OC)c(OC)c(OC)cc4o3)c2)cc(OC)c1OC | 47.4% |
| Cc1[nH]c2ccc(F)cc2c1CCNC(=O)C1CCN(C(=O)c2ccc(-c3ccccc3)cc2)CC1 | 48.5% |
| NC(=S)N=Nc1c(O)c2ccccc2c2ccccc12 | 88.3% |
| COC1=CC(c2ccc[nH]2)=N/C1=C\c1[nH]c(C)c(C(=O)CCCCC(=O)Oc2ccc3c(c2)CCC2C3CC[C@]3(C)[C@@H](O)CC[C@@H]23)c1C (stereo not given in full) | 52.2% |
| COc1ccc(Nc2ncccc2NC(=O)c2cn(Cc3cccc(Oc4ccccc4)c3)nn2)cc1OC | 55.6% |
| NC(CSC(c1ccccc1)(c1ccccc1)c1cccc2ccccc12)C(=O)O (stereo not given) | 86% |
| O=C1Nc2ccc(Cl)cc2/C1=N/c1nc(-c2ccc(F)cc2)cs1 | 27.6% |
| CC1(C)C(=O)/C(=C\c2cccnc2)C[C@]2(C)[C@H]3CC[C@@H]4[C@H]5[C@H](C(=O)/C=C/c6cccnc6)CC[C@]5(C(=O)O)CC[C@@]4(C)[C@]3(C)CC[C@@H]12 | -46.4% [100 µM] (active) |
| c1cc(CNCCNCc2ccncc2)ccn1 | 104% |
| CCOC(=O)c1c(NC(=O)CSc2n[nH]c3nc4ccccc4n23)sc(CC)c1C | 68.6% |
| O=C(CNCCN1CCOCC1)N1c2cccc3cccc(c23)N(C(=O)CNCCN2CCOCC2)C1c1cn(-c2ccccc2)nc1-c1cccc([N+](=O)[O-])c1 | 35.8% |
| CCOC(=O)C1=C(c2ccccc2)N=C2N(c3ccccc3)N=C(C(C)=O)N2C1c1ccc(F)cc1 (stereo not given) | 93.2% |
| CCc1nnc(NC(=O)c2nnn(-c3ccccc3)c2-c2ccco2)s1 | 95.9% |
| FC(F)(F)c1ccc(-c2cnc(-n3cc(COCCN4CCCCC4)nn3)nc2NC2CCCCCC2)cc1 | 16.1% |
| N#Cc1c2ccccc2nc2ccccc12 | 84.5% |
| COc1ccccc1-c1ccc2c(N)c(C(=O)c3ccc4c(c3)OCO4)sc2n1 | 55.1% |
| O=C(c1ccc(/C=C/c2n[nH]c3ccccc23)cc1)N1CCNCC1 | 65.9% |
| CCN(CC)CCC(CNc1c(C)cnc2cc(Cl)ccc12)c1ccc(Cl)c(Cl)c1 (stereo not given) | 18.5% |
| CCN(CC)C(CC(=O)c1ccccc1)C(=O)c1ccccc1 (stereo not given) | 56.1% |
| Nc1nc2c(c3cnccc13)C(c1cccc(Br)c1)Cc1cnccc1-2 (stereo not given) | -16.1% (active) |

— PubChem BioAssay (NCI)
